Counter-ions that a name gives are not always drawn. ± gives the uncertainty stated by the source.
Tested on: NCC-MFS5-C1
Assay: cell viability relative to DMSO control; higher = less growth inhibition
Conditions: 10 µM; treatment time: 3 days
Description: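 NCC-MFS5-C1 myxofibrosarcoma cells (1x10^4 per well, 384-well) were treated on day 2 with 10 µM of each drug. On day 5, viability was read by CCK-8 absorbance at 450 nm and normalised to the DMSO control (%), n = 2.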

Row | SMILES | cell viability [%]
1 | CN(C)C/C=C/C(=O)Nc1cc2c(Nc3ccc(F)c(Cl)c3)ncnc2cc1O[C@H]1CCOC1 [Afatinib (BIBW2992) Dimaleate] | 15 ± 7
2 | Nc1cc(C(Cl)=C(Cl)Cl)c(S(N)(=O)=O)cc1S(N)(=O)=O [Clorsulon] | 89.3 ± 2.4
3 | CNC(=O)c1ccc(N2C(=S)N(c3ccc(C#N)c(C(F)(F)F)c3)C(=O)C2(C)C)cc1F [Enzalutamide (MDV3100)] | 80.3 ± 7.7
4 | N#CC[C@H](C1CCCC1)n1cc(-c2ncnc3[nH]ccc23)cn1 | 66.2 ± 4.7
5 | CC(C)C[C@H](NC(=O)[C@H](Cc1ccccc1)NC(=O)c1cnccn1)B(O)O [Bortezomib (PS-341)] | 4.89 ± 1.4
6 | CC[C@H](Nc1ncnc2[nH]cnc12)c1nc2cccc(F)c2c(=O)n1-c1ccccc1 [CAL-101 (Idelalisib, GS-1101)] | 72.3 ± 6.2
7 | O=C(O)CCCN1CCC(O[C@@H](c2ccc(Cl)cc2)c2ccccn2)CC1 [Bepotastine Besilate] | 78.7 ± 2.6
8 | CN1CCN(CCOc2cc(OC3CCOCC3)c3c(Nc4c(Cl)ccc5c4OCO5)ncnc3c2)CC1 [Saracatinib (AZD0530)] | 62.8 ± 3.8
9 | O=S(=O)(O)CCS [Mesna] | 76.99 ± 0.32
10 | C=CC(=O)N1CCC(Oc2cc3c(Nc4ccc(Cl)c(Cl)c4F)ncnc3cc2OC)CC1 [Poziotinib (HM781-36B)] | 68.6 ± 1
11 | Cc1cccc(N(C)C(=S)Oc2ccc3ccccc3c2)c1 [Tolnaftate] | 103 ± 6.7
12 | CC(=O)O[C@]1(C(C)=O)CC[C@H]2[C@@H]3C=C(C)C4=CC(=O)CC[C@]4(C)[C@H]3CC[C@@]21C [Megestrol Acetate] | 93.9 ± 4
13 | Oc1ncnc2[nH]ncc12 [Allopurinol] | 86.2 ± 18
14 | COc1cc2ncnc(Nc3ccc(F)c(Cl)c3)c2cc1NC(=O)/C=C/CN1CCCCC1 | 82.9 ± 3.8
15 | CCN1CCN(Cc2ccc(Nc3ncc(F)c(-c4cc(F)c5nc(C)n(C(C)C)c5c4)n3)nc2)CC1 [Abemaciclib] | 76.5 ± 6.7
16 | N#Cc1ccc(C(c2ccc(C#N)cc2)n2cncn2)cc1 [Letrozole] | 92.3 ± 6.4
17 | COc1ccc(/C=C/C(=O)Nc2ccccc2C(=O)O)cc1OC [Tranilast] | 80.2 ± 2.5
18 | CO[C@H](C(=O)[C@@H](O)[C@@H](C)O)[C@@H]1Cc2cc3cc(O[C@H]4C[C@@H](O[C@H]5C[C@@H](O)[C@H](O)[C@@H](C)O5)[C@H](O)[C@@H](C)O4)c(C)c(O)c3c(O)c2C(=O)[C@H]1O[C@H]1C[C@@H](O[C@H]2C[C@@H](O[C@H]3C[C@](C)(O)[C@H](O)[C@@H](C)O3)[C@H](O)[C@@H](C)O2)[C@H](O)[C@@H](C)O1 [Mithramycin A] | 97.4 ± 4
19 | COc1cc2ncnc(Nc3ccc(F)c(Cl)c3)c2cc1OCCCN1CCOCC1 [Gefitinib(ZD1839)] | 95.1 ± 3.7
20 | CC(=O)O[C@H]1C(=O)[C@@]2(C)[C@H]([C@H](OC(=O)c3ccccc3)[C@]3(O)C[C@H](OC(=O)[C@H](O)[C@@H](NC(=O)c4ccccc4)c4ccccc4)C(C)=C1C3(C)C)[C@]1(OC(C)=O)CO[C@@H]1C[C@@H]2O [Paclitaxel] | 53.9 ± 3.3

Row | SMILES | cell viability [%]
21 | Nc1nc(F)nc2c1ncn2[C@@H]1O[C@H](COP(=O)(O)O)[C@@H](O)[C@@H]1O [Fludarabine Phosphate] | 104 ± 3.5
22 | O=c1[nH]c(=O)n([C@H]2C[C@H](O)[C@@H](CO)O2)cc1F [Floxuridine] | 80 ± 3.9
23 | C#Cc1cccc(Nc2ncnc3cc(OCCOC)c(OCCO)cc23)c1 | 92.2 ± 1.8
24 | O=C(CCBr)N1CCN(C(=O)CCBr)CC1 [Pipobroman-D8] | 108 ± 6.2
25 | CC1(COc2ccc3c(c2)ncn3-c2ccc3cccc(N4CCC(N)CC4)c3n2)COC1 | 26.1 ± 3.3
26 | O=[n+]1c(CBr)c(CBr)n([O-])c2ccccc21 [Conoidin A] | 86.4 ± 1.1
27 | CO[C@H]1O[C@@H]2O[C@@]3(C)CC[C@H]4[C@H](C)CC[C@@H]([C@H]1C)[C@@]24OO3 [Artemether] | 91.2 ± 4.8
28 | CC(C)C(=O)Nc1ccc([N+](=O)[O-])c(C(F)(F)F)c1 [Flutamide] | 78.3 ± 6
29 | C=CC[C@@H]1/C=C(\C)C[C@H](C)C[C@H](OC)[C@H]2O[C@@](O)(C(=O)C(=O)N3CCCC[C@H]3C(=O)O[C@H](/C(C)=C/[C@@H]3CC[C@@H](O)[C@H](OC)C3)[C@H](C)[C@@H](O)CC1=O)[C@H](C)C[C@@H]2OC [Tacrolimus (FK506)] | 93.7 ± 7.5
30 | CN(Cc1cnc2nc(N)nc(N)c2n1)c1ccc(C(=O)N[C@@H](CCC(=O)O)C(=O)O)cc1 [Methotrexate] | 80.2 ± 3.6
31 | Cc1cc(Nc2ncc(Cl)c(Nc3ccccc3S(=O)(=O)C(C)C)n2)c(OC(C)C)cc1C1CCNCC1 [Ceritinib (LDK378)] | 7.58 ± 6.4
32 | CS(=O)(=O)CCNCc1ccc(-c2ccc3ncnc(Nc4ccc(OCc5cccc(F)c5)c(Cl)c4)c3c2)o1 | 77.3 ± 25
33 | Nc1nc2n[nH]nc2c(=O)[nH]1 [Azaguanine-8] | 85.2 ± 7
34 | COc1cc2c(Oc3ccc4[nH]c(C)cc4c3F)ncnc2cc1OCCCN1CCCC1 [Cediranib (AZD2171)] | -0.717 ± 0.35
35 | CO[C@H]1C[C@@H]2CC[C@@H](C)[C@@](O)(O2)C(=O)C(=O)N2CCCC[C@H]2C(=O)O[C@H]([C@H](C)C[C@@H]2CC[C@@H](OC(=O)C(C)(CO)CO)[C@H](OC)C2)CC(=O)[C@H](C)/C=C(\C)[C@@H](O)[C@@H](OC)C(=O)[C@H](C)C[C@H](C)/C=C/C=C/C=C/1C | 52.2 ± 7.9
36 | CC[C@@]1(O)C(=O)OCc2c1cc1n(c2=O)Cc2cc3c(CN(C)C)c(O)ccc3nc2-1 [Topotecan HCl] | 33.3 ± 5.3
37 | Cc1ccc(-c2cc(C(F)(F)F)nn2-c2ccc(S(N)(=O)=O)cc2)cc1 [Celecoxib] | 72.1 ± 10
38 | CNC(=O)c1ccccc1Sc1ccc2c(/C=C/c3ccccn3)n[nH]c2c1 [Axitinib] | 79.1 ± 4.4
39 | Nc1nc(Cl)nc2c1ncn2[C@H]1C[C@H](O)[C@@H](CO)O1 [Cladribine] | 80 ± 9.5
40 | C[C@@H](CN1CC(=O)NC(=O)C1)N1CC(=O)NC(=O)C1 [Dexrazoxane] | 122.6 ± 1.1

From the supplement of paper PMC8773631
